Source: ChEMBL document CHEMBL4513216, “Probing the Open Global Health Chemical Diversity Library for Multistage-Active Starting Points for Next-Generation Antimalarials” (ACS Infect Dis, 2020)
The campaign covered roughly 69,000 compounds. About 8,600 (12%) showed an effect of 50% or more. The entries come from a sample that favours strong results as a whole.

These compounds were tested on Plasmodium berghei (assay: Screen against P. berghei liver stage (PbLuc), transformed with Luciferase, at 10uM). Settings: tested at 10 uM.
Format: functional, HepG2

| SMILES | INHIBITION |
| --- | --- |
| Cc1ccc(NC2CCN(C(=O)c3ccnc(N(C)C)c3)CC2)nn1 | -115% |
| CCCc1noc(CN2CCC(N(C)Cc3nnc(C4CC4)o3)C2)n1 (stereo not given) | -16% |
| Cc1cn2nc(N3CCCN(Cc4noc(C)n4)CC3)sc2n1 | -9.14% |
| Cc1noc(C)c1CN1C(=O)[C@@H]2CC[C@H]1CN(C(=O)c1cscn1)C2 | 45% |
| c1cnc(N2CCN(C3CCC[C@@H]4CN(CC5CC5)C[C@H]34)CC2)nc1 (stereo not given in full) | -34.7% |
| Cc1nc(CO[C@H]2CN(C(=O)c3cnoc3C)[C@@H]3COC[C@H]23)cs1 | 24.9% |
| CC(C)n1nnnc1-c1ccc(NC(=O)C(C)(C)C#N)cc1F | 6.09% |
| CCc1nc(NS(=O)(=O)c2cc(C)cc(F)c2)no1 | 40.9% |
| CCN(Cc1ccc2c(c1)OCO2)C(=O)NC(C)Cn1ccnc1 (stereo not given) | 26.4% |
| NC(c1ccc(F)cc1)c1cccs1 (stereo not given) | 55% |
| CS(=O)(=O)N1CCC(n2nnn(-c3ccccc3)c2=O)CC1 | 2.7% |
| Cn1c(C(=O)N(CC(N)=O)C2CCCC2)cc(Cl)c1Cl | -25.6% |
| O=C(CCC1CCCO1)NCCc1ccccn1 (stereo not given) | 18.3% |
| CC(C)c1nc(CN(C)Cc2ccc(O)c(Cl)c2)cs1 | 17.1% |
| CNC(=O)C1CCCCN1C(=O)CCn1cnc2sccc2c1=O (stereo not given) | 52.6% |
| COc1ccc(S(=O)(=O)N2CCC(O)(CN(C)C)C2)cc1 (stereo not given) | 38.2% |
| CCS(=O)(=O)N[C@@H]1CN(Cc2cc(C)on2)C[C@@H]2CCCO[C@@H]21 | 21% |
| O=C(CCc1cc2n(n1)CCCNC2)N1CCC(N2CCOC2=O)CC1 | -39.2% |
| Cc1nc(-c2ccsc2)ccc1C(=O)NC(C)CN1CCOCC1 (stereo not given) | -4.43% |
| CC(C)N(CCS(C)(=O)=O)Cc1csc(Cc2ccc(Cl)cc2)n1 | 35% |
| COC[C@H]1CCCN1c1nccc(-c2cnn(-c3ccccc3C)c2)n1 | 78.5% |
| COc1cc(Cl)c(NC(=O)c2cc3c([nH]c2=O)CCCC3=O)cc1OC | 43.6% |
| CCc1ccccc1NC(=O)c1cccc(N(C)S(C)(=O)=O)c1C | -15.3% |
| COCc1cn(CC2CCN(Cc3cc(C)[nH]n3)CC2)nn1 | 26.7% |

| SMILES | INHIBITION |
| --- | --- |
| Fc1ccc(C(NCc2nnc(C3CC3)o2)C2CCC2)cc1 (stereo not given) | 23.9% |
| CCN(Cc1ccncc1)C(=O)CCn1c(C)cc2ccccc21 | 14.9% |
| Cc1cnn(CCC(=O)N2CCCN(c3nc(C)cs3)CC2)c1 | 17.4% |
| CN(Cc1ccc(Cl)c(Cl)c1)C(=O)CNC(N)=O | -36.3% |
| O=C1CC2(CCN(C(=O)c3ccccn3)CC2)Oc2c(Cl)cc(Cl)cc21 | 4.57% |
| CCn1c(=O)c2cc(S(N)(=O)=O)ccc2n(CC)c1=O | 2.84% |
| CCC(C)NC(=O)c1sccc1-n1cnnn1 (stereo not given) | -5.22% |
| CC(C)CCN1CCN(C(=O)c2cnccn2)CC1 | 25% |
| CC(O)CN1CCN(Cc2coc(-c3ccccc3Cl)n2)CC1 (stereo not given) | -66.7% |
| CCC(=O)N1CCC2(CC1)CC(N1CCOCC1)c1cc(C)ccc12 (stereo not given) | 61.8% |
| O=C(Cc1ccccc1Cl)NCCN1CCC(c2cccs2)CC1 | 56.6% |
| COC(=O)c1ccoc1CN(C1CC1)C1CCS(=O)(=O)C1 (stereo not given) | 42.8% |
| Cc1cnn(C2CCCN(C(=O)c3ccc(N(C)C)nn3)C2)c1 (stereo not given) | 11.6% |
| Cc1ncsc1C(=O)NCCNc1cnccn1 | 60% |
| CCOc1cc(NC(=O)N2CCC3(CCOCC3)C2)ccc1C | -38.1% |
| CC(C)CN1CCN(C(=O)CCn2cccn2)CC1 | 2.4% |
| C[C@@H]1CN(C2CCN(Cc3cnc(-c4cccs4)nc3)CC2)C[C@H](C)O1 | 63.7% |
| CC(C)CN1C(=O)C2(CCN(Cc3ccoc3)C2)c2ccccc21 (stereo not given) | 23.3% |
| O=C(Nc1cccnc1)C1CN(C(=O)c2ccc3c(c2)OCO3)C1 | 34.6% |
| COCc1nc(CN2CCOC(CNc3cccnn3)C2)cs1 (stereo not given) | 14.1% |
| CC1=N[C@@]2(CC[C@@H]3CN(C(=O)NCc4ccccc4C)C[C@@H]32)C(=O)N1 | 28.7% |
| CSc1nnc(CC2CCN(C(=O)CCc3cccnc3)CC2)n1C | 51.7% |
| Cn1cc(CC2CCN(C(=O)NCc3cccc(C#N)c3)C2)cn1 (stereo not given) | 8.55% |
| Cc1nc(CN2CCN(C(=O)COCc3ccccc3)CC2)no1 | 4.2% |

| SMILES | INHIBITION |
| --- | --- |
| COCCNC(=O)Cn1cc(OCc2ccc(F)cc2)c(=O)cc1C | 25.8% |
| Cc1cccc(COC[C@H]2CC[C@H]3[C@H](CCN3Cc3ccco3)O2)n1 | 68.4% |
| CC(C)c1ncc(CN2CCC(O)(c3ccccc3F)CC2)cn1 | 33.04% |
| CNC(=O)COC1COC2(CCN(Cc3ccncc3F)CC2)C1 (stereo not given) | 59.3% |
| Cc1nc(N)ccc1CC1COc2ccccc2C1 (stereo not given) | -27.9% |
| CCc1ccc(-c2cn3c(C(=O)NCC(C)C(=O)NC)csc3n2)cc1 (stereo not given) | -147% |
| O=C(c1ccnnc1)N1CCN2C[C@H](Oc3cccc(F)c3)C[C@H]2C1 | 26.1% |
| COc1ncccc1C(=O)N1CC[C@H]2C[C@@H](c3noc(C)n3)O[C@@H]2C1 | 15.4% |
| CC(C)c1noc(C[S+]([O-])CC(=O)Nc2ccc(F)c(F)c2)n1 (stereo not given) | 51.3% |
| COc1ccccc1CCN1CCCC(CN(C)Cc2ccc(C)o2)C1 (stereo not given) | 22% |
| O=C(Cn1c(C(F)F)cc2cccnc21)NC1CCCC1 | 22% |
| Cc1nc(NCCCn2cccn2)c2c(n1)c(C)nn2C | 57.3% |
| O=C(c1ccnnc1)N1CCN2C[C@H](OCc3cccnc3)C[C@H]2C1 | 26.4% |
| COc1ccc(C(=O)NCC2CCCN(C3CCOCC3)C2)c(O)c1 (stereo not given) | 57.4% |
| Brc1ccccc1-c1nnc(CNCCn2cccn2)o1 | 29.7% |
| Cn1nc(CO)c2c1CCN(c1ncnc3c1CCNCC3)C2 | 26.8% |
| CCN(CC1CCOC1)C(=O)c1ccc(-c2ccsc2)nc1C (stereo not given) | 19.7% |
| CCn1c(CC2CCN(C(=O)c3cc(CC(C)C)on3)CC2)n[nH]c1=O | 51.7% |
| CC(CCN(C)C)NC(=O)N1CCSC(C)(C)C1 (stereo not given) | 60.3% |
| O=C(CCC1CCCC1)N1CCC(c2cc3ncccc3c(O)n2)CC1 | 55.6% |
| COc1ccc(-n2nnc(C(=O)NC(C)C)c2C2CC2)cc1 | 40.1% |
| CN(C)C(=O)CN1CCO[C@H]2CN(Cc3ccoc3)C[C@H]21 | 31.2% |
